Screening data (PubChem)
Most compounds without a hit are left out; they make up all but 7.2% or so of the library.
RE007 growth inh: qHTS Assay for Inhibitors of the HIV-1 protein Vpr; Potency, µM (doses to about 92.2 µM), usual class: inhibitors; AID 651644, 2012; 0.21% of 360,000 active; S. pombe RE007 Vpr strain, BacTiter-Glo ATP luminescence, 24 h; active = well fitted falling curve with a large enough effect; inconclusive = small, poorly fitted or top-dose-only effect; inactive = no such curve, though single readings can be large or run the other way; note: nearly all actives have a fitted effect of over 50% in size
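Fission yeast RE007 carrying one integrated HIV-1 vpr copy, seeded at OD 0.01 in PMG+AL medium with 23 nL pinned compound. Grown 24 h at 30 degrees; viability read by BacTiter-Glo luminescence after 5 min.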
HCV inhibitor: qHTS Assay for Inhibitors of Hepatitis C Virus (HCV); Huh7.5.1 HCVcc-Cre infection, luciferase reporter, 44 h; Potency, µM (titrated, usually from 41.8 µM), most hits filed as inhibitors; 3.4% of 340,000 active
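Seed cells (1,000/well) for 4 h; treat with compound and infect with HCVcc-Cre, moi about 0.5. Incubate 44 h, then detect luciferase activity.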
Sm TGR inh: qHTS Assay for the Inhibitors of Schistosoma Mansoni Peroxiredoxins | Schistosoma mansoni thioredoxin glutathione reductase (TGR), Q962Y6 | purified TGR, DTNB reduction, TNB absorbance 405 nm | Potency, µM (top dose mostly 114 µM), most hits filed as inhibitors | 3% of 360,000 active | AID 485364, 2010; note: nearly all actives have a fitted effect of over 60% in size
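TGR 20 nM + NADPH 100 uM (dispensed conc.), cpd preinc 15 min RT; start with NADPH (500 uM addition) then DTNB (15 mM addition). Kinetic TNB absorbance, 405 nm filter. Four-parameter Hill fit across titration.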
Marburg entry inh: qHTS for inhibitors of binding or entry into cells for Marburg Virus; Marburg virus pseudotyped entry inhibition, cell reporter; Potency, µM (series often up to 37.8 µM), most hits filed as inhibitors; 1.8% of 300,000 active; AID 540276, 2011; calls by dose curve; tested in HEK293 cells
Lassa entry inh: qHTS for Inhibitors of binding or entry into cells for Lassa Virus; Lassa virus pseudotype entry inhibition, cell reporter; Potency, µM (highest dose often 37.9 µM), hits mostly inhibitors; 1.2% of 300,000 active; calls by dose curve; tested in HEK293 cells; note: nearly all actives have a fitted effect of over 50% in size
FMDV antiviral: High Throughput Screening for Foot and Mouth Disease Virus Antivirals. AID 1159524, 2015. Potency, µM (top dose mostly 57.9 µM), usual class: inhibitors. 1.2% of 410,000 active. FMDV antiviral cell-based qHTS; calls by dose curve; tested in HEK293T cells; note: read-out not given here; nearly all actives have a fitted effect of over 45% in size
Of the large screens only hits and unclear results are named; the others gave an inactive call. Unless noted, calls come from the whole dose curve; as a rule, active = well fitted curve in the direction sought with a large enough effect; inconclusive = small, poorly fitted or top-dose-only effect, or another doubt; inactive = no such curve, though single readings can be large; an effect the other way counts as inactive or inconclusive.

COc1ccc(-c2cc(C(F)(F)F)c3c(N)c(C(=O)NCCSC)sc3n2)cc1	none
COc1ccc(OC)c(C(c2nnnn2Cc2ccco2)N2CCN(C)CC2)c1 (centres undefined)	none (no result: Marburg entry inh, Lassa entry inh)
COc1cc(C(=O)Nc2nc3ccccc3[nH]2)ccc1OC(F)F	HCV inhibitor 8.9µM, Marburg entry inh inconclusive, Lassa entry inh inconclusive
CCn1c(=O)n(C2=C(CO)CN(CC3CCCCCCC3)CC2)c2ccccc21	none (no result: RE007 growth inh, HCV inhibitor, Sm TGR inh, Marburg entry inh, Lassa entry inh)
O=C(NCc1cccc(Cl)c1)C1CCCN(c2nn3cc(-c4ccc(F)cc4)nc3s2)C1 (centres undefined)	FMDV antiviral 11µM (no result: RE007 growth inh, HCV inhibitor, Marburg entry inh)
O=c1cc(CN2CCN(Cc3ccccc3)CC2)c2ccc(O)cc2o1	none
CCOC(=O)C1(O)Oc2cc(OC)cc(OC)c2C(=O)C1c1ccccc1 (centres undefined)	none (no result: RE007 growth inh, HCV inhibitor, Sm TGR inh, Marburg entry inh, Lassa entry inh)
O=C(NCc1cccs1)c1nc2c(nnn2Cc2ccccc2Cl)c(=O)[nH]1	HCV inhibitor 5µM, Marburg entry inh inconclusive, Lassa entry inh 11µM, FMDV antiviral inconclusive
Cc1c(NC(=O)CN(c2ccccc2)S(=O)(=O)c2ccc(F)cc2)c(=O)n(-c2ccccc2)n1C	FMDV antiviral inconclusive
COn1c(=O)c(-c2cccs2)[n+]([O-])c2ccccc21	HCV inhibitor inconclusive, Sm TGR inh inconclusive, Marburg entry inh inconclusive, FMDV antiviral inconclusive
Cn1c(=O)n(CCCc2ccccc2)c(=O)c2c1nc1n2CCN1c1ccccc1	FMDV antiviral inconclusive (no result: RE007 growth inh, HCV inhibitor, Marburg entry inh)
Cc1ccc(C(C(=O)NCc2ccco2)N(Cc2ccco2)C(=O)CNC(=O)c2ccco2)cc1 (centres undefined)	Sm TGR inh 45µM, Marburg entry inh inconclusive
C=Cc1ccc(Cn2c(C(=O)O)c(CNCc3ccc(F)cc3)c3ccc(C)cc32)cc1	Lassa entry inh inconclusive, FMDV antiviral inconclusive (no result: RE007 growth inh, HCV inhibitor, Marburg entry inh)
COc1ccc(C(=O)N/C(=C\c2ccco2)C(=O)NCc2ccco2)cc1	Sm TGR inh 45µM (no result: Marburg entry inh, Lassa entry inh)
O=C(NCC(=O)N(Cc1ccco1)C(C(=O)NC1CCCC1)c1ccncc1)c1cccs1 (centres undefined)	Sm TGR inh 35µM, Lassa entry inh inconclusive
COc1ccc(CCNC(=O)c2ccc(CNS(=O)(=O)c3ccc(C(C)(C)C)cc3)cc2)cc1OC	HCV inhibitor inconclusive
Cc1c(C(=O)N(C)C2CCOC2)sc2ncnc(NCC3(c4ccccc4)CCOCC3)c12 (centres undefined)	none (no result: RE007 growth inh, HCV inhibitor, Sm TGR inh, Marburg entry inh, Lassa entry inh)
CC1CCN(CCOCCOc2ccc(Cl)cc2Br)CC1	HCV inhibitor 22µM, Marburg entry inh inconclusive, Lassa entry inh inconclusive (no result: FMDV antiviral)
CC1CCc2c(cc(-c3ccccc3)n2-c2ccc(C(=O)NC(C)C)cc2)C1 (centres undefined)	Lassa entry inh inconclusive (no result: RE007 growth inh, HCV inhibitor, Marburg entry inh)
CCCCSCCCNC(=O)c1cn(CC)c2ccc(S(=O)(=O)N3CCCCCC3)cc2c1=O	none (no result: RE007 growth inh, HCV inhibitor)
Cc1ccc(-c2csc(N/N=C/c3ccco3)n2)c(C)c1	HCV inhibitor inconclusive, Marburg entry inh 1.78µM, Lassa entry inh 3.26µM
Cn1c(-c2cccs2)[n+](C)c2ccccc21	HCV inhibitor 11µM, Marburg entry inh inconclusive
CCC(=O)N1CCc2cc(Br)cc(S(=O)(=O)CCC(=O)Nc3ccc(C)c(F)c3)c21	none (no result: RE007 growth inh, HCV inhibitor)
COc1ccc(-c2noc(-c3ccc(NCC4CCCO4)c([N+](=O)[O-])c3)n2)cc1 (centres undefined)	none (no result: RE007 growth inh, HCV inhibitor)
COc1cc(OC)c(NC(=O)c2cn(C3CCCC3)c(=O)c3c2c2ccccc2n3C)cc1Cl	none (no result: RE007 growth inh, HCV inhibitor)
Cc1ccc(-c2csc(NC(=O)c3ccc(Br)cc3)c2C(=O)O)cc1	Marburg entry inh 1.3µM, Lassa entry inh inconclusive
O=C(c1ccco1)N1CCN(Cc2cc(=O)oc3cc(O)ccc23)CC1	Sm TGR inh 44.7µM (no result: Marburg entry inh, Lassa entry inh)
COc1ccc2cc(CCNC(=O)c3ccc(Br)o3)c(=O)[nH]c2c1	HCV inhibitor inconclusive, Sm TGR inh inconclusive (no result: Marburg entry inh, Lassa entry inh)
O=C(COc1ccccc1F)Nc1ccc2oc(-c3cccc(Cl)c3)nc2c1	none (no result: RE007 growth inh, HCV inhibitor)
CC(C)(C)c1ccc(-n2ncc3c2CCCC3NC(=O)CCn2cncn2)cc1 (centres undefined)	none
CCn1c(NCc2cccc(Cl)c2)nc2ccccc21	none (no result: RE007 growth inh, HCV inhibitor)
Cc1cc(NC(=O)CSCC(=O)Nc2cc(C(F)(F)F)ccc2N2CCCC2)no1	HCV inhibitor inconclusive, FMDV antiviral 28.2µM
CCc1c(C)sc(NC(=O)c2cc(-c3cccc(Cl)c3)on2)c1C#N	none (no result: RE007 growth inh, HCV inhibitor)
COc1ccccc1CNC(=O)C1CCN(S(=O)(=O)c2cn(C)cn2)CC1	none (no result: RE007 growth inh, HCV inhibitor, Marburg entry inh)
O=C(O)Cn1ncc2ccccc2c1=O	none
Cc1nc2cc(NC(=O)[C@@H]3C[C@@H](Sc4ccccn4)CN3Cc3ccc(F)cc3F)ccc2s1	none (no result: RE007 growth inh, HCV inhibitor, Sm TGR inh, Marburg entry inh, Lassa entry inh)
O=C(NC1CCCC1)C(c1ccc(F)cc1)N(Cc1ccc(Cl)cc1)C(=O)CCl (centres undefined)	HCV inhibitor inconclusive, Sm TGR inh 2.8µM, FMDV antiviral inconclusive
Cc1cccc2sc(N(Cc3cccnc3)C(=O)CCS(=O)(=O)c3ccccc3)nc12	Sm TGR inh 4.5µM, Lassa entry inh inconclusive (no result: RE007 growth inh, HCV inhibitor, Marburg entry inh)
CN1CCN(c2ncc3nc(CCc4ccccc4)c(=O)n(C)c3n2)CC1	none (no result: RE007 growth inh, HCV inhibitor, Sm TGR inh, Marburg entry inh, Lassa entry inh)
Cc1ccc(-c2c3c(nc4sc(C(N)=O)c(N)c24)CCCC3)o1	FMDV antiviral inconclusive
CCOC(=O)N1CCN(C(=O)c2ccc(CS(=O)(=O)c3c(Cl)cccc3Cl)o2)CC1	Sm TGR inh 45µM (no result: Lassa entry inh)
